From PubChem BioAssay
Where “and” joins values, the source holds several entries; their conditions need not be identical. Identical values can stand only once. Calls of active or inactive are those of the source.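 How the source made its calls, unless noted: active means inhibition at or above 50% relative to wild type and mutant plate controls; inactive means inhibition below 50%.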

Legend:
[1] = inhibitors of TNFa-induced NFkB p65 translocation, primary screen, imaging, HUVEC, MLSMR starter and 10KST1 sets (AID 438;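 active means inhibition above 20% together with a positive visual image hit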;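 further: compound added about 3h40 before a 20 min TNFalpha stimulation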;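 on inhibition: signal is the nuclear over cytoplasmic p65 intensity ratio per well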); conditions: HUVEC TNFa-induced p65 nuclear translocation; cell count: measured here: nuclei count (cytotoxicity indicator), at 2.08 µM; inhibition: at 2 µM, stronger effect = higher value, 0% TNFa-plus-vehicle, 100% no-TNFa wells
[2] = reduction of polyQ htt aggregates in cells – imaging, exon1htt(103Q)mCFP cells, high-content imaging, primary screen (AID 483;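 active means visual image review flags a hit and inhibition of aggregation exceeds 20%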;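 further: compound exposure lasted 3 days before fixation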;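 on nuclei count: percent of the per-plate median nuclei count of sample wells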); conditions: exon1htt(103Q)mCFP cell line, aggregate imaging, at 2 µM; inhibition of aggregation: stronger effect = higher value; nuclei count: measured here: cell count, toxicity
[3] = endothelial E-selectin expression blockers – imaging, HUVEC, immunofluorescence, MLSMR starter and 10KST1 sets, primary screen (AID 487;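 active means visually confirmed hit in the image check and inhibition above 20%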;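 on inhibition: signal is fraction of cell area covered by stained E-selectin grains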;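 on nuclei count: 100% = median nuclei count of all wells on the same plate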); conditions: HUVEC TNFalpha-induced E-selectin immunofluorescence imaging, at 2 µM; inhibition: stronger effect = higher value; nuclei count: measured here: cell number, toxicity
[4] = Primary imaging screen for DUSP6 inhibitors that restore phospho-Erk in transfected HeLa cells, chemical complementation (AID 609;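 active means compounds giving at least 50% inhibition in the cell-based MKP-3 phosphatase rescue imaging test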;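 on inhibition: phospho-Erk level distribution per well compared with pooled transfected vehicle control wells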); conditions: HeLa MKP-3 transfected, phospho-Erk imaging KS statistic, at 10 µM, cells stimulated with TPA for 15 min
[5] = target: Dual specificity protein phosphatase 6 (Homo sapiens) (UniProt Q16828); test: as above; conditions: HeLa MKP-3 transfected, phospho-Erk imaging KS statistic; at 10 µM; stronger effect = higher value; cells stimulated with TPA for 15 min
Dual specificity protein phosphatase 6 (Homo sapiens), sequence (Q16828 whole entry, looked up): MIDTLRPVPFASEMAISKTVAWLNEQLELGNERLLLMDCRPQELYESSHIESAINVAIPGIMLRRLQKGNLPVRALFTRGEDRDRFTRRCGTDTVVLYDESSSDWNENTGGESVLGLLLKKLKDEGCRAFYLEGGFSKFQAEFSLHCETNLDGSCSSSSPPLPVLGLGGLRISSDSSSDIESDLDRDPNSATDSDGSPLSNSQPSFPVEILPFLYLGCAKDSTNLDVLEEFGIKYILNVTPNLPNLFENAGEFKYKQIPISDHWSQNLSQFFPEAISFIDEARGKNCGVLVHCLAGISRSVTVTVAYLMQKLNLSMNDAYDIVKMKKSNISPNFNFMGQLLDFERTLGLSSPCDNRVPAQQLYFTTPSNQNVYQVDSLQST

[6] = target: Voltage-gated potassium channel subunit beta-2 (Rattus norvegicus) (UniProt P62483); test: inhibitors of rat Kvbeta2 reductase activity – biochemical, NADPH fluorescence, primary screen (AID 622;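 active means fluorescence slope higher than the sample average by over 3 SD, cut at about -0.22 in these data, passing the limit was not always enough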;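 further: slope of raw intensity against log time taken from 70 to 1610 s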); conditions: recombinant KvBeta, 4-cyanobenzaldehyde reduction, at 10 µM, stronger effect = higher value
Voltage-gated potassium channel subunit beta-2 (Rattus norvegicus), sequence (P62483 whole entry, looked up): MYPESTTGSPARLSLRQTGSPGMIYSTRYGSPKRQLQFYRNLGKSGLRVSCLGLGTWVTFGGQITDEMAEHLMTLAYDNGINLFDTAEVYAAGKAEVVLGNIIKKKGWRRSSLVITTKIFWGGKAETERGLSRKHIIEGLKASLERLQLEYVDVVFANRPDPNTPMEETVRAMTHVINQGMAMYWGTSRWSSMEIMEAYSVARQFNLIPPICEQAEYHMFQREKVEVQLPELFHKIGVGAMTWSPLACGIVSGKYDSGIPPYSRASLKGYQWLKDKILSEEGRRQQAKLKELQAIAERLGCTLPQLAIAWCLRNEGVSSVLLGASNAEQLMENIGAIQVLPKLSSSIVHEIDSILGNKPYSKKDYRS

[7] = target: Voltage-gated potassium channel subunit beta-2 (Rattus norvegicus) (UniProt P62483); test: enhancers of rat Kvbeta2 NADPH turnover – biochemical, NADPH fluorescence, primary screen (AID 623;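 active means NADPH fluorescence slope more negative than the mean of all samples by about 3 SD, 99.7% confidence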;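 further: fluorescence intensity change per second fitted from 20 to 320 s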); conditions: Recombinant KvBeta, NADPH fluorescence decrease slope, 10 min; at 10 µM; stronger effect = lower value
[8] = target: Alpha-2C adrenergic receptor (Homo sapiens) (UniProt P18825); test: compounds altering alpha2C-coupled GIRK flux – cell-based, HEK293 alpha2C/GIRK1/2, thallium flux, primary screen (AID 624;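 active means fluorescence slope after compound addition differing from the mean of all screened samples at 99.7% confidence, in either direction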;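 further: slope of fluorescence ratio to pre-addition baseline per second over 15 to 24 s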); conditions: thallium flux BTC fluorescence, at 10 µM, actives lie on both sides
Alpha-2C adrenergic receptor (Homo sapiens), sequence (P18825 whole entry, looked up): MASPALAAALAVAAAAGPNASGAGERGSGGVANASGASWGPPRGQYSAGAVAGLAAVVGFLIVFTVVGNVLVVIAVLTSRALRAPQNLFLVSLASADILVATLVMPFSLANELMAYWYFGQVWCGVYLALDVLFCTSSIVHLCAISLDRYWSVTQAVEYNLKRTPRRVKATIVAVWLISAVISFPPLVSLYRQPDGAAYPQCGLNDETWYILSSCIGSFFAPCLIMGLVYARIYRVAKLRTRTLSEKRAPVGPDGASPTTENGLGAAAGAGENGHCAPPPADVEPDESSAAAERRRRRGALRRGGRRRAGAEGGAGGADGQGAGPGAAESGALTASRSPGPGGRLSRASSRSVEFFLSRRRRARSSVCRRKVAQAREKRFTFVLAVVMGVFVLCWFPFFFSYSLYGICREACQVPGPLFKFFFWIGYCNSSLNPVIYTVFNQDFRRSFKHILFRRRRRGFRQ

[9] = inhibitors of larval lipid processing in zebrafish, primary screen, whole organism, PED6 fluorescence, gall bladder and intestine (AID 686;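 active means a full or partial loss of lipid-probe fluorescence in the fish gall bladder, intestine or both, judged by eye; inactive means no fluorescence loss, or compound toxic to the fish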;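 further: larvae 5 to 7 days old with five fish per well; signal comes from phospholipase A2 cleavage of quenched PED6 carried via bile; overnight exposure to compound and PED6 before scoring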); conditions: Zebrafish larvae PED6 lipid processing, fluorescence scoring; screened at 20 µM (by protocol)
[10] = loss of swimming-algae plug formation – whole organism, Chlamydomonas reinhardtii, WT vs cilia-less mutant, absorbance, 96-well, primary screen (AID 463189); conditions: Chlamydomonas reinhardtii gravitaxis, OD600 absorbance, 2 days; at 10 µM; stronger effect = higher value;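 further: 0% = wild type cc124 cells in DMSO and 100% = ciliumless bld1 mutant cells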
[11] = blockers of RIG-like receptor reporter activation – cell-based, Sendai virus stimulus, luciferase, 10K MLSCN set, TLR/RLR signaling modifier project, primary screen (AID 602276;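 active means inhibition at or above 50% at 10 µM; inactive means inhibition below 50%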;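 further: firefly luciferase from ISG56 promoter only with Renilla not read in this screen; 0% = Sendai virus plus DMSO and 100% = medium plus DMSO without virus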); conditions: HEK293 RL24 IRF3 luciferase reporter, at 10 µM, stronger effect = higher value
[12] = TLR3 IRF3 reporter activation blockers – cell-based, poly I:C stimulus, luciferase, 10K MLSCN set, primary screen (AID 602277;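 active means inhibition of the reporter signal at or above 50%; inactive means inhibition below 50%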); conditions: HEK293-TLR3 RL24 IRF3 luciferase reporter, at 10 µM, stronger effect = higher value
[13] = measured here: cell density z-score
[14] = measured here: nuclear c-Myc green intensity z-score
[15] = measured here: nuclear pErk red intensity z-score, stronger effect = higher value

Row | SMILES | cell count [1] | inhibition [1] | inhibition of aggregation [2] | nuclei count [2] [%] | inhibition [3] | nuclei count [3] [%] | z-score [4, 13] | z-score [4, 14] | z-score [4, 15] | inhibition [5] | fluorescence slope [6] | NADPH fluorescence slope [7] | slope [8] | outcome [9] | inhibition [10] | inhibition [11] | inhibition [12]
1 | COc1cccc(OC)c1C(=O)N1CCN(S(=O)(=O)c2ccc(C)cc2)CC1 | 565 | -7.5% (inactive) | 12.9% (inactive) | 104 | -232% (inactive) | 135 | -0.228 | -1.25 | 0.112 | 5.57% (inactive) | -0.382 (inactive) | 1.3e-06 (inactive) | 0.0062 (inactive) | inactive | -1.26% (inactive) | 5.77% (inactive) | 18% (inactive)
2 | CCCCn1cnc2c(c1=O)c1nc3ccccc3nc1n2Cc1ccc2c(c1)OCO2 | 588 | -2% (inactive) | -18.6% (inactive) | 101 | -78% (inactive) | 129 | 0.775 | -1.04 | -0.0661 | -4.7% (inactive) | -0.159 (inactive) | 1.1e-05 (inactive) | 0.00729 (inactive) | inactive | 10.8% (inactive) | 7.61% (inactive) | 1.84% (inactive)
3 | N=c1c[n+](N2CCOCC2)[n-]o1 | 605 | -7.1% (inactive) | 4.6% (inactive) | 86.9 | -109% (inactive) | 139 | 0.144 | -0.44 | 0.201 | -8.38% (inactive) | -0.496 (inactive) | -5.7e-05 (inactive) | 0.00445 (inactive) | inactive | 5.26% (inactive) and -2.73% (inactive) | 19.5% (inactive) | 43.7% (inactive)
4 | CCCN(CCC)S(=O)(=O)c1ccc(C(=O)O)cc1 | 623 | -9.8% (inactive) | 6.1% (inactive) | 108 | -101% (inactive) | 118 | 0.315 | 0.261 | 0.309 | -2.46% (inactive) | -0.448 (inactive) | 3.2e-06 (inactive) | 0.00488 (inactive) | inactive | -3.99% (inactive) | 0.7% (inactive) | 13.7% (inactive)
5 | CC1=C(/C=C/C(C)=C/C=C/C(C)=C/C(=O)O)C(C)(C)CCC1 | 678 | 3.5% (inactive) | -22.6% (inactive) | 97.6 | -69% (inactive) | 121 | -0.898 | 1.94 | -1.68 | 19% (inactive) | -0.448 (inactive) | -4.4e-05 (inactive) | 0.00401 (inactive) | inactive | 8.28% (inactive) and -12% (inactive) | -11.8% (inactive) | -27.2% (inactive)
6 | N[C@@H](Cc1ccc(O)c(I)c1)C(=O)O | 525 | 0.1% (inactive) | 1.7% (inactive) | 92.3 | -11.6% (inactive) | 110 | -0.528 | -0.732 | -0.19 | -4.44% (inactive) | -0.463 (inactive) | 3e-05 (inactive) | 0.00503 (inactive) | inactive | 0.129% (inactive) and -19.2% (inactive) | 9.28% (inactive) | 24.3% (inactive)
7 | COc1ccc(C2=Nn3c(nnc3-c3ccccc3)SC2)cc1OC | 523 | -5.5% (inactive) | -6.6% (inactive) | 92.4 | -126% (inactive) | 132 | -0.336 | 0.955 | 0.104 | -11.5% (inactive) | -0.413 (inactive) | -0.000132 (inactive) | 0.00597 (inactive) | inactive | 2.7% (inactive) | 25% (inactive) | 40.2% (inactive)
8 | C[N+]12CCC(CC1)C(OC(=O)C(O)(c1ccccc1)c1ccccc1)C2 (stereo not given) | 609 | -0.8% (inactive) | 3.7% (inactive) | 106 | -71.3% (inactive) | 119 | -0.393 | -0.0364 | 0.334 | 3.45% (inactive) | -0.526 (inactive) | -2.4e-05 (inactive) | 0.00456 (inactive) | inactive | -10.3% (inactive) | 6.28% (inactive) | 21.7% (inactive)
9 | O=C(NC1(C(F)(F)F)C(=O)Nc2c1c(=O)[nH]c(=O)n2Cc1ccco1)C1CCCCC1 (stereo not given) | 463 | 4.1% (inactive) | -6.3% (inactive) | 116 | -64.3% (inactive) | 112 | -1.32 | 1.09 | 0.0354 | 3.5% (inactive) | -0.49 (inactive) | 1.3e-05 (inactive) | 0.00536 (inactive) | inactive | 30.9% (inactive) | 12.9% (inactive) | 19.7% (inactive)
10 | CCCCC(=O)O[C@]1(C(=O)CO)CC[C@H]2[C@@H]3CCC4=CC(=O)CC[C@]4(C)[C@H]3[C@@H](O)C[C@@]21C | 559 | -9.3% (inactive) | -2.8% (inactive) | 44.6 | -73.8% (inactive) | 120 | -0.284 | -0.0177 | 0.0777 | -0.493% (inactive) | -0.554 (inactive) | -4.6e-05 (inactive) | 0.00469 (inactive) | inactive | 15.5% (inactive) | -1.27% (inactive) | 57.4% (active)
